Here are results for 37 compounds from the supplement of paper PMC7393113.

Where a name gives a salt, the structure may show the parent alone. ± gives the standard deviation of the averaged measurements.

The subject of one assay is iBMDM (immortalised mouse bone-marrow-derived macrophages), LPS-stimulated. The experiment in a line: mitochondrial superoxide (MitoSOX fluorescence) fold increase over unstimulated control; higher = more LPS-induced mitochondrial ROS (less inhibition). To be noted: inhibitor concentration: 500 nM; LPS: 100 ng/ml; time after LPS: 1 h. The method, boiled down: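 Immortalised mouse bone-marrow-derived macrophages in black 96-well plates were kept in phenol-red-free 1% FCS/DMEM for 20 h, pretreated 30 min with kinase inhibitors (500 nM), loaded with 1 μM MitoSox for 10 min and then given LPS (100 ng/ml). Fluorescence at excitation/emission 510/580 nm was read on a ClarioStar plate reader every 60 min for 4 h, with wells in triplicate. Mitochondrial superoxide is given as fold induction over untreated macrophages, averaged across replicates.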
Consider `C#Cc1cccc(Nc2ncnc3cc4c(cc23)OCCOCCOCCO4)c1` [Icotinib], for which the mitochondrial superoxide worked out at 1.16 ± 0.036.

The compound `Cc1cc(Nc2cc(CN3CCOCC3)c3nc(C)c(Cc4ccc(Cl)cc4F)n3n2)n[nH]1` gave a mitochondrial superoxide of 1.16 ± 0.062.

`COc1ccc(CNC(=O)Nc2ncc([N+](=O)[O-])s2)cc1` showed a mitochondrial superoxide of 1.47 ± 0.037.

In turn, `Cc1ccc(NC(=O)c2ccc(CN3CCN(C)CC3)cc2)cc1Nc1nc(-c2cccnc2)cs1` [Masitinib (AB1010)] returned a mitochondrial superoxide of 1.44 ± 0.013.

Compound `CNC(=O)c1ccc(-c2cnc3ncc(Cc4ccc5ncccc5c4)n3n2)cc1F` came in with a mitochondrial superoxide of 1.12 ± 0.033.

In the case of `CC(C)(C)n1nc(-c2ccc(Cl)cc2)c2c(N)ncnc21`, the mitochondrial superoxide worked out at 1.11 ± 0.019.

As for `Cc1cc([C@@H](C)Nc2ccccc2C(=O)O)c2nc(N3CCOCC3)cc(=O)n2c1`, the mitochondrial superoxide stood at 1.14 ± 0.043.

`COc1cc2ncnc(Nc3ccc(O)c(Br)c3)c2cc1OC` registered a mitochondrial superoxide of 1.04 ± 0.047.

Consider `COc1ccc(-c2ccc3c(N4CCOC[C@@H]4C)nc(N4CCOC[C@@H]4C)nc3n2)cc1CO`, for which the mitochondrial superoxide is 1.14 ± 0.024.

On to `COc1ccc(-c2ccc3c(N4CCOCC4)nc(N4C[C@@H](C)O[C@@H](C)C4)nc3n2)cc1CO`, for which the mitochondrial superoxide is 1.29 ± 0.041.

In turn, `CS(=O)(=O)CCNCc1ccc(-c2ccc3ncnc(Nc4ccc(OCc5cccc(F)c5)c(Cl)c4)c3c2)o1` registered a mitochondrial superoxide of 1.6 ± 0.073.

Take `C=CC(=O)Nc1cccc(Oc2nc(Nc3ccc(N4CCN(C)CC4)cc3OC)ncc2Cl)c1`: the mitochondrial superoxide was determined as 1.42 ± 0.03.

`O=c1c(-c2ccc(O)cc2)coc2cc(O)cc(O)c12` [Genistein] returned a mitochondrial superoxide of 1.22 ± 0.079.

In the case of `Cc1ccc(NC(=O)c2ccc(CN3CCN(C)CC3)cc2)cc1Nc1nccc(-c2cccnc2)n1` [Imatinib (STI571)], the mitochondrial superoxide came to 1.28 ± 0.061.

`CCCNC(=O)Nc1ccc(Oc2ncnc3cc(OC)c(OC)cc23)cc1Cl` yielded a mitochondrial superoxide of 1.15 ± 0.055.

Take `CCNC(=O)Nc1ccc(-c2nc3c(c(N4CCOC[C@@H]4C)n2)CCN(C2COC2)C3)cc1`: the mitochondrial superoxide came to 1.42 ± 0.045.

In turn, `CCN1CCN(c2ccc(Nc3cc(N(C)C(=O)Nc4c(Cl)c(OC)cc(OC)c4Cl)ncn3)cc2)CC1` registered a mitochondrial superoxide of 1.2 ± 0.021.

On to `OCCn1cc(-c2ccc3c(c2)CC/C3=N\O)c(-c2ccncc2)n1`, for which the mitochondrial superoxide came out at 1.36 ± 0.044.

In turn, `O=C(Nc1cc(C(F)(F)F)cc(C(F)(F)F)c1)c1cc(Cl)ccc1O` yielded a mitochondrial superoxide of 0.988 ± 0.04.

The compound `CC(C)(C)c1cnc(CSc2cnc(NC(=O)C3CCNCC3)s2)o1` gave a mitochondrial superoxide of 1.32 ± 0.035.

Regarding `O=C1NC(=O)C(c2ccccc2[N+](=O)[O-])=C1Nc1ccc(O)c(Cl)c1`, the mitochondrial superoxide was 1.12 ± 0.024.

On to `N#CC1(c2ccc(NC(=O)c3cccnc3NCc3ccncc3)cc2)CCCC1` [Apatinib], for which the mitochondrial superoxide stood at 1.09 ± 0.056.

With `COc1cc2c(Oc3ccc(NC(=O)C4(C(=O)Nc5ccc(F)cc5)CC4)cc3F)ccnc2cc1OCCCN1CCOCC1`, the mitochondrial superoxide was 1.25 ± 0.022.

Staying with this assay, now noted: inhibitor concentration: 500 nM; LPS: 100 ng/ml; time after LPS: 2 h.
Compound `O=C(Nc1c[nH]nc1-c1nc2ccc(CN3CCOCC3)cc2[nH]1)NC1CC1` yielded a mitochondrial superoxide of 1.42 ± 0.033.

Compound `COc1cc(N2CCC(N(C)C)CC2)ccc1Nc1ncc(Cl)c(Nc2ccccc2P(C)(C)=O)n1` registered a mitochondrial superoxide of 1.27 ± 0.11.

Compound `Cc1cn(-c2cc(NC(=O)c3ccc(C)c(Nc4nccc(-c5cccnc5)n4)c3)cc(C(F)(F)F)c2)cn1` [Nilotinib (AMN-107)] showed a mitochondrial superoxide of 1.53 ± 0.07.

The compound `COc1ccc(F)c(F)c1C(=O)c1cnc(NC2CCN(S(C)(=O)=O)CC2)nc1N` had a mitochondrial superoxide of 1.57 ± 0.13.

In turn, `Cc1[nH]c(/C=C2\C(=O)Nc3ccccc32)c(C)c1CCC(=O)O` [TSU-68 (SU6668, Orantinib)] yielded a mitochondrial superoxide of 2.2 ± 0.093.

`CN(C[C@@H]1COCCO1)S(=O)(=O)Nc1ccc2ccc3ncc(-c4cnn(C)c4)cc3c(=O)c2c1` registered a mitochondrial superoxide of 1.51 ± 0.054.

Turning to `COCCOc1ccc2c(c1)ncn2-c1ccc2cccc(N3CCC(N)CC3)c2n1`, the mitochondrial superoxide is 1.19 ± 0.035.

For `CNC(=O)c1c(F)cccc1Nc1nc(Nc2cc3c(cc2OC)CCN3C(=O)CN(C)C)nc2[nH]ccc12`, the mitochondrial superoxide amounted to 1.47 ± 0.031.

`CCC[C@H](NC(=O)/C(C#N)=C/c1cccc(Br)n1)c1ccccc1` [Degrasyn (WP1130)] had a mitochondrial superoxide of 1.34 ± 0.032.

Compound `O=C(NCc1cccc(O)c1)Nc1nc(-c2ccncc2)cs1` had a mitochondrial superoxide of 1.44 ± 0.015.

Turning to `O=C(Cc1ccc(-c2ccc(OCCN3CCOCC3)cc2)cn1)NCc1ccccc1`, the mitochondrial superoxide was 1.4 ± 0.1.

`CCCCCCCCc1ccc(CCC(N)(CO)CO)cc1` [Fingolimod (FTY720) HCl] yielded a mitochondrial superoxide of 1.19 ± 0.071.

The compound `O=C(NC1CCNCC1)c1n[nH]cc1NC(=O)c1c(Cl)cccc1Cl` yielded a mitochondrial superoxide of 1.15 ± 0.041.

With `O=C1Nc2ccc(I)cc2C1=Cc1cc(Br)c(O)c(Br)c1`, the mitochondrial superoxide is 1.07 ± 0.074.

`C#Cc1cccc(Nc2ncnc3cc4c(cc23)OCCOCCOCCO4)c1` [Icotinib] displayed a mitochondrial superoxide of 1.19 ± 0.021.

With `Cc1cc(Nc2cc(CN3CCOCC3)c3nc(C)c(Cc4ccc(Cl)cc4F)n3n2)n[nH]1`, the mitochondrial superoxide came to 1.23 ± 0.048.

Take `COc1ccc(CNC(=O)Nc2ncc([N+](=O)[O-])s2)cc1`: the mitochondrial superoxide is 1.54 ± 0.026.

Consider `Cc1ccc(NC(=O)c2ccc(CN3CCN(C)CC3)cc2)cc1Nc1nc(-c2cccnc2)cs1` [Masitinib (AB1010)], for which the mitochondrial superoxide was determined as 1.52 ± 0.067.

`CNC(=O)c1ccc(-c2cnc3ncc(Cc4ccc5ncccc5c4)n3n2)cc1F` displayed a mitochondrial superoxide of 1.36 ± 0.16.

Turning to `CC(C)(C)n1nc(-c2ccc(Cl)cc2)c2c(N)ncnc21`, the mitochondrial superoxide stood at 1.23 ± 0.074.

Take `Cc1cc([C@@H](C)Nc2ccccc2C(=O)O)c2nc(N3CCOCC3)cc(=O)n2c1`: the mitochondrial superoxide was 1.22 ± 0.077.

`COc1cc2ncnc(Nc3ccc(O)c(Br)c3)c2cc1OC` came in with a mitochondrial superoxide of 1.04 ± 0.082.

The compound `COc1ccc(-c2ccc3c(N4CCOC[C@@H]4C)nc(N4CCOC[C@@H]4C)nc3n2)cc1CO` yielded a mitochondrial superoxide of 1.19 ± 0.031.

`COc1ccc(-c2ccc3c(N4CCOCC4)nc(N4C[C@@H](C)O[C@@H](C)C4)nc3n2)cc1CO` displayed a mitochondrial superoxide of 1.24 ± 0.037.

Consider `CS(=O)(=O)CCNCc1ccc(-c2ccc3ncnc(Nc4ccc(OCc5cccc(F)c5)c(Cl)c4)c3c2)o1`, for which the mitochondrial superoxide came out at 1.72 ± 0.07.

On to `C=CC(=O)Nc1cccc(Oc2nc(Nc3ccc(N4CCN(C)CC4)cc3OC)ncc2Cl)c1`, for which the mitochondrial superoxide is 1.53 ± 0.052.

Take `O=c1c(-c2ccc(O)cc2)coc2cc(O)cc(O)c12` [Genistein]: the mitochondrial superoxide amounted to 1.29 ± 0.058.

With `Cc1ccc(NC(=O)c2ccc(CN3CCN(C)CC3)cc2)cc1Nc1nccc(-c2cccnc2)n1` [Imatinib (STI571)], the mitochondrial superoxide worked out at 1.39 ± 0.18.

`CCCNC(=O)Nc1ccc(Oc2ncnc3cc(OC)c(OC)cc23)cc1Cl` showed a mitochondrial superoxide of 1.21 ± 0.066.

For the compound `CCNC(=O)Nc1ccc(-c2nc3c(c(N4CCOC[C@@H]4C)n2)CCN(C2COC2)C3)cc1`, the mitochondrial superoxide was 1.6 ± 0.039.

As for `CCN1CCN(c2ccc(Nc3cc(N(C)C(=O)Nc4c(Cl)c(OC)cc(OC)c4Cl)ncn3)cc2)CC1`, the mitochondrial superoxide worked out at 1.24 ± 0.035.

Consider `OCCn1cc(-c2ccc3c(c2)CC/C3=N\O)c(-c2ccncc2)n1`, for which the mitochondrial superoxide amounted to 1.45 ± 0.064.

On to `O=C(Nc1cc(C(F)(F)F)cc(C(F)(F)F)c1)c1cc(Cl)ccc1O`, for which the mitochondrial superoxide came out at 1.04 ± 0.033.

Compound `CC(C)(C)c1cnc(CSc2cnc(NC(=O)C3CCNCC3)s2)o1` displayed a mitochondrial superoxide of 1.43 ± 0.017.

As to `O=C1NC(=O)C(c2ccccc2[N+](=O)[O-])=C1Nc1ccc(O)c(Cl)c1`, the mitochondrial superoxide was 1.45 ± 0.084.

The compound `N#CC1(c2ccc(NC(=O)c3cccnc3NCc3ccncc3)cc2)CCCC1` [Apatinib] had a mitochondrial superoxide of 1.18 ± 0.021.

As to `COc1cc2c(Oc3ccc(NC(=O)C4(C(=O)Nc5ccc(F)cc5)CC4)cc3F)ccnc2cc1OCCCN1CCOCC1`, the mitochondrial superoxide was 1.35 ± 0.034.
